In PubChem BioAssay (EPA / NIEHS):
“And” between values parts separate entries of the source, which are not always exact repeats. Equal entries are not always repeated. Inconclusive results are not listed. Where a structure was tested more than once in an assay, its records may differ in their call. The source made the active and inactive calls. How the source made its calls, unless noted: active means hit-call score of the fitted dose curve at least 0.9, where 1 is the maximum; inactive means score below 0.9.

Tests used:
[1] = read-out: Macrophage colony-stimulating factor (MCSF), CSF1 (gene 1435); assay: BSK_LPS_MCSF: BioMAP Diversity Plus: LPS Assay for Macrophage colony-stimulating factor (MCSF) Biomarker Activity (AID 2283083); conditions: primary human HUVEC with PBMC; actives raise or lower the signal
In short: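 Bidirectional fit versus DMSO of ELISA-measured M-CSF in co-cultured human umbilical vein endothelial cells and PBMC, sampled 24 h after dosing.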

[2] = read-out: Tissue Factor, F3 (gene 2152); assay: BSK_LPS_TissueFactor: BioMAP Diversity Plus: LPS Assay for Tissue Factor Biomarker Activity (AID 2283084); conditions: primary human HUVEC with PBMC; actives raise or lower the signal
In short: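 Read-out: CD142 ELISA, 24 h. System: LPS-driven human endothelial/PBMC co-culture. Analysis: up- or down-signal fitted against DMSO.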

[3] = read-out: Tumor necrosis factor (Homo sapiens) (UniProt P01375); assay: BSK_LPS_TNFa: BioMAP Diversity Plus: LPS Assay for Tumour Necrosis Factor alpha (TNFa) Biomarker Activity (AID 2283085); conditions: primary human HUVEC with PBMC; actives raise or lower the signal
In short: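 Human umbilical vein endothelial cells co-cultured with PBMC and stimulated with LPS. TNFa was measured by ELISA 24 h after chemical dosing, fitted bidirectionally relative to DMSO.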

[4] = read-out: Vascular cell adhesion molecule 1 (VCAM1), VCAM1 (gene 7412); assay: BSK_LPS_VCAM1: BioMAP Diversity Plus: LPS Assay for Vascular cell adhesion molecule 1 (VCAM1) Biomarker Activity (AID 2283086); conditions: primary human HUVEC with PBMC; actives raise or lower the signal
In short: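 Human umbilical vein endothelial cells co-cultured with PBMC and stimulated with LPS; VCAM-1 measured by ELISA 24 h after dosing. Bidirectional curve fitting against DMSO baseline; cytotoxicity tracked in parallel by SRB total-protein staining.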

CD38, CD38 (gene 952) = assay: BSK_SAg_CD38: BioMAP Diversity Plus: SAg Assay for CD38 Biomarker Activity (AID 2283087); conditions: primary human HUVEC with PBMC; actives raise or lower the signal
In short: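 Human HUVEC plus PBMC co-culture stimulated with superantigen; CD38 measured by ELISA 24 h after chemical dosing. Fluorescence read-out, bidirectional fit against DMSO; cytotoxicity tracked in parallel by SRB and Alamar Blue.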

CD40, CD40 (gene 958) = assay: BSK_SAg_CD40: BioMAP Diversity Plus: SAg Assay for CD40 Biomarker Activity (AID 2283088); conditions: primary human HUVEC with PBMC; actives raise or lower the signal
In short: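 Endpoint derived by fitting increases or decreases versus DMSO controls. CD40 is detected by fluorescence ELISA in a human vascular co-culture of endothelium and PBMC at 24 h.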

CD69, CD69 (gene 969) = assay: BSK_SAg_CD69: BioMAP Diversity Plus: SAg Assay for CD69 Biomarker Activity (AID 2283089); conditions: primary human HUVEC with PBMC; actives raise or lower the signal;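 on AC50: cell surface CD69 protein quantified by ELISA with fluorescence detection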
In short: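 Values derive from bidirectional fitting relative to DMSO vehicle. Cells: umbilical vein endothelium plus peripheral blood mononuclear cells, treated 24 h before fluorescent ELISA for CD69.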

[5] = read-out: Monocyte Chemoattractant Protein-1 (MCP1), CCL2 (gene 6347); assay: BSK_SAg_MCP1: BioMAP Diversity Plus: SAg Assay for Monocyte Chemoattractant Protein-1 (MCP1) Biomarker Activity (AID 2283090); conditions: primary human HUVEC with PBMC; actives raise or lower the signal
In short: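 MCP-1 levels in the endothelial–PBMC SAg co-culture were quantified by ELISA at 24 h post-dosing; both increases and decreases versus DMSO scored. Cytotoxicity monitored by SRB total protein in parallel cultures.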

[6] = read-out: Monokine induced gamma interferon (MIG), CXCL9 (gene 4283); assay: BSK_SAg_MIG: BioMAP Diversity Plus: SAg Assay for Monokine induced gamma interferon (MIG) Biomarker Activity (AID 2283092); conditions: primary human HUVEC with PBMC; actives raise or lower the signal
In short: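 Values reflect bidirectional fitting of ELISA-measured MIG against DMSO vehicle, taken 24 h after dosing of a co-culture of human umbilical vein endothelial cells and peripheral blood mononuclear cells.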

[7] = BSK_SAg_PBMCCytotoxicity: PBMC Cytotoxicity Assessment in the BioMAP Diversity Plus: SAg Assay (AID 2283093); conditions: primary human HUVEC with PBMC;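 further: PBMC viability measured as Alamar Blue reduction fluorescence at 546/580 nm; fitted both ways against DMSO so a hit may be loss or gain of signal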;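 on AC50: PBMC superantigen activated with SEB plus TSST-1 one hour after compound addition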
In short: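 Compound added to 75,000 PBMC/well for 1 h; SEB and TSST-1 then added at 20 ng/mL final each; 90 h incubation; Alamar Blue 6 h; read 546/580 nm ex/em. Activity fitted bidirectionally relative to DMSO baseline.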

[8] = read-out: Interleukin-8 (IL8), CXCL8 (gene 3576); assay: BSK_SAg_IL8: BioMAP Diversity Plus: SAg Assay for Interleukin-8 (IL8) Biomarker Activity (AID 2283094); conditions: primary human HUVEC with PBMC; actives raise or lower the signal
In short: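 Human umbilical vein endothelial cells co-cultured with PBMC, stimulated with superantigen; IL-8 measured by ELISA 24 h after chemical dosing. Bidirectional fitting versus DMSO; SRB staining in parallel cultures tracks cytotoxicity.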

[9] = BSK_SAg_Proliferation: Cell Proliferation Assessment in the BioMAP Diversity Plus: SAg Assay (AID 2283095); conditions: primary human HUVEC with PBMC
In short: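 Human umbilical vein endothelial cells co-cultured with PBMC; sulforhodamine B total-protein staining (0.1% SRB after 10% TCA fixation, absorbance 560 nm) at 96 h in sub-confluent culture. Fitted bidirectionally against DMSO.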

[10] = BSK_SAg_SRB: Viability Assessment in the BioMAP Diversity Plus: SAg Assay (AID 2283096); conditions: primary human HUVEC with PBMC;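 further: cells read one day after compound addition; hits may be either gain or loss of signal compared with DMSO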
In short: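 Total protein by sulforhodamine B staining, 24 h after dosing, in HUVEC–PBMC co-culture; DMSO-referenced bidirectional fitting.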

[11] = read-out: E-selectin (Homo sapiens) (UniProt P16581); assay: BSK_SAg_Eselectin: BioMAP Diversity Plus: SAg Assay for Eselectin Biomarker Activity (AID 2283091); conditions: primary human HUVEC with PBMC; actives raise or lower the signal
In short: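 Endpoint values derive from bidirectional fitting relative to DMSO, using ELISA-measured E-selectin in a human vascular co-culture (umbilical vein endothelium plus PBMC) sampled 24 h after dosing.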

[12] = molecular target: human CYP2A6, CYP2A6 (gene 1548) (UniProt P11509); assay: NVS_ADME_hCYP2A6: NovaScreen (NVS) CYP450-related Enzyme Activity (ADME) Assay for human CYP2A6 (AID 2283099; active means hit-call score of the fitted dose curve at least 0.9, where 1 is the maximum)
human CYP2A6, CYP2A6 (gene 1548), sequence (P11509 whole entry, looked up): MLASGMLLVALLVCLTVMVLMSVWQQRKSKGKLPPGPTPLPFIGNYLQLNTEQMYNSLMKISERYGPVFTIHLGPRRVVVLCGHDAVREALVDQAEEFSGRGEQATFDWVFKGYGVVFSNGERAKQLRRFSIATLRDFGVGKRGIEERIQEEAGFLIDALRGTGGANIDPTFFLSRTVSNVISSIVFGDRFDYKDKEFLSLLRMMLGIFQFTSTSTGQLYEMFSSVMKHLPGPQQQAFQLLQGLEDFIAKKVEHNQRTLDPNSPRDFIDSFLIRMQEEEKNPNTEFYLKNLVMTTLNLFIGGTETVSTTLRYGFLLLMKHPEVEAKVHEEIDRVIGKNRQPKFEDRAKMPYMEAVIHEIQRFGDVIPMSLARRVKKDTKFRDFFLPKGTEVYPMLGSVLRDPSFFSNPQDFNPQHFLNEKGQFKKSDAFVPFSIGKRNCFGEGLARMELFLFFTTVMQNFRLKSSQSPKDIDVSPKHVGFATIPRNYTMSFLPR
In short: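 Loss of fluorescence signal relative to acetonitrile vehicle reported CYP2A6 inhibition in a cell-free system using insect-cell-derived enzyme. Readings were taken at 0.5 h; top concentration in follow-up dose series was 20 uM.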

[13] = molecular target: human CYP1A1, CYP1A1 (gene 1543) (UniProt P04798); assay: NVS_ADME_hCYP1A1: NovaScreen (NVS) CYP450-related Enzyme Activity (ADME) Assay for human CYP1A1 (AID 2283100; active means hit-call score of the fitted dose curve at least 0.9, where 1 is the maximum)
human CYP1A1, CYP1A1 (gene 1543), sequence (P04798 whole entry, looked up): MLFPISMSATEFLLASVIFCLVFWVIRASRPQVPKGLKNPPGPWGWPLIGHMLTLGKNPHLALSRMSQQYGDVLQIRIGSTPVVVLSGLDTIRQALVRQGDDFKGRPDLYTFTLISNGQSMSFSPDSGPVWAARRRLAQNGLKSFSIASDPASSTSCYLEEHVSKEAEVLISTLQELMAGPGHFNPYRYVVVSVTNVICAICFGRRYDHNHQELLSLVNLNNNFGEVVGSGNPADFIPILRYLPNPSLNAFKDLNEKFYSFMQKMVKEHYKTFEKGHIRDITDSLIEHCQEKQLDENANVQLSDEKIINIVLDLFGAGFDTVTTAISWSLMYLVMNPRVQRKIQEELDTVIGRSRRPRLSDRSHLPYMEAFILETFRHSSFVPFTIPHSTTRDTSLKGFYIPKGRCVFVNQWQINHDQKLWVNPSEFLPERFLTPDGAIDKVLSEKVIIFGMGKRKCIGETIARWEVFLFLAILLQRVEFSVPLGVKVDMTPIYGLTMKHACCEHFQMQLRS
In short: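 Inhibition of recombinant CYP1A1 turnover was assessed fluorometrically in a biochemical format 1 h after compound exposure. Testing began at 10 uM in duplicate and progressed to concentration series reaching 20 uM, with on-plate positive and negative controls.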

[14] = molecular target: human CYP2B6, CYP2B6 (gene 1555) (UniProt P20813); assay: NVS_ADME_hCYP2B6: NovaScreen (NVS) CYP450-related Enzyme Activity (ADME) Assay for human CYP2B6 (AID 2283101; active means hit-call score of the fitted dose curve at least 0.9, where 1 is the maximum)
human CYP2B6, CYP2B6 (gene 1555), sequence (P20813 whole entry, looked up): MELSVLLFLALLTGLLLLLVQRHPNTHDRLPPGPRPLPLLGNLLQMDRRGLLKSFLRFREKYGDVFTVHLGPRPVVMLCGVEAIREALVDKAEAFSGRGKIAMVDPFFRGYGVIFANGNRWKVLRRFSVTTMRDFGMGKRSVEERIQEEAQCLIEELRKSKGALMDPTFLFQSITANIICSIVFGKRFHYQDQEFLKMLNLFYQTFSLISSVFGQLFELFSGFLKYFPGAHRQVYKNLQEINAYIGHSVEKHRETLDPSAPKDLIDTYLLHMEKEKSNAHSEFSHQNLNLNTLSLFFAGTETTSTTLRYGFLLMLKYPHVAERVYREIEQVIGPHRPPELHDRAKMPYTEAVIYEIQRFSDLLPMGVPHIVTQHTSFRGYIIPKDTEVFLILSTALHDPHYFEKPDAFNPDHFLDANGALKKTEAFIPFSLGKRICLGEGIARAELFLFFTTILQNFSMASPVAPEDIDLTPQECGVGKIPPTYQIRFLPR
In short: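 Compounds were first screened in duplicate at 10 uM against recombinant enzyme, with the fluorescent product measured after 1 hour. Active compounds were retested over a concentration series. Loss of fluorescence versus acetonitrile control was scored as reduced enzyme activity.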

Measured: AC50

Tumor necrosis factor (Homo sapiens), sequence (P01375 whole entry, looked up): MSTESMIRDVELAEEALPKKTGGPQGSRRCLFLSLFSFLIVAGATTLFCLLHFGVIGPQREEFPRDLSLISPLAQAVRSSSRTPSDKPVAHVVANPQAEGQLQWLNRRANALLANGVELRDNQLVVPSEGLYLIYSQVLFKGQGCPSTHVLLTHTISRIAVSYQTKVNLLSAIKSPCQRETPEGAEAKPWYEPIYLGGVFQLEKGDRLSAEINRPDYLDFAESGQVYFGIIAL
E-selectin (Homo sapiens), sequence (P16581 whole entry, looked up): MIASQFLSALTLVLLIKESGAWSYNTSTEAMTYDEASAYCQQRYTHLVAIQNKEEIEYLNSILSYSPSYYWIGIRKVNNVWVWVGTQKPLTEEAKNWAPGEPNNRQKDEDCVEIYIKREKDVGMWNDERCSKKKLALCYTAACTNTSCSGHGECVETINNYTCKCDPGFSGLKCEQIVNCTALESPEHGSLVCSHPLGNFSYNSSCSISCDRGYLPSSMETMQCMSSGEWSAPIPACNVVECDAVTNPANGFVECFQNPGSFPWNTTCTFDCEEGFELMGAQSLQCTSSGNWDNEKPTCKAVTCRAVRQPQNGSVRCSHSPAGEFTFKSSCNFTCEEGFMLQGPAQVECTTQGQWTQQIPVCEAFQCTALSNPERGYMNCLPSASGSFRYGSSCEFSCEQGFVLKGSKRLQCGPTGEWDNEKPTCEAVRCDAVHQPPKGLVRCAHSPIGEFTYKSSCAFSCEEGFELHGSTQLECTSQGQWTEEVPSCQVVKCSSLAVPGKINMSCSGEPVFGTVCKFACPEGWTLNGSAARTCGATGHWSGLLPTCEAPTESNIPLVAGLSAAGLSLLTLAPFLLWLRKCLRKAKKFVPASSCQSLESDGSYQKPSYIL

CN(C)CCO
not listed: [11] | [12] | [13] | [14]
inactive: all other assays above

Cc1cccc([N+](=O)[O-])c1
not listed: [13] | [14]
inactive: all other assays above

CCOC(=O)C(O)(c1ccc(Cl)cc1)c1ccc(Cl)cc1
active: [1] 28.2 µM | [2] 34 µM | [3] 39.3 µM | [4] 34 µM | CD38, CD38 (gene 952) 29.4 µM | CD40, CD40 (gene 958) 30.4 µM | CD69, CD69 (gene 969) 36 µM | [5] 35.2 µM | [6] 39.3 µM | [7] 33.7 µM | [8] 32.9 µM | [10] 32.3 µM

Cc1ccccc1CO[C@@H]1C[C@@]2(C(C)C)CC[C@]1(C)O2
not listed: [9] | [11] | [12] | [13] | [14]
inactive: all other assays above

CO/C=C(/C(=O)OC)c1ccccc1COc1cccc(C(F)(F)F)n1
active: [1] 12 µM | [3] 0.783 µM | [4] 13.4 µM | CD38, CD38 (gene 952) 6.48 µM | CD40, CD40 (gene 958) 7.75 µM | CD69, CD69 (gene 969) 5.07 µM | [5] 8.9 µM | [11] 6.75 µM | [6] 26.5 µM | [7] 1.17 µM | [8] 5.66 µM | [9] 4.57 µM | [10] 9.02 µM
inactive: [2] | [13]

CCOP(=S)(OCC)SCSC(C)(C)C
active: [3] 35.2 µM | [7] 31.1 µM | [9] 28.8 µM
not listed: [11] | [12] | [13] | [14]
inactive: all other assays above

Oc1c(Cl)c(Cl)c(Cl)c(Cl)c1Cl
active: [1] 10.2 µM and 25.5 µM | [3] 20 µM | [4] 10.2 µM and 14.6 µM | CD38, CD38 (gene 952) 27.7 µM | CD40, CD40 (gene 958) 10.2 µM and 24.1 µM | CD69, CD69 (gene 969) 10.2 µM and 19.8 µM | [5] 10.2 µM and 33.6 µM | [6] 34.8 µM | [7] 8 µM | [9] 15.8 µM and 26.9 µM | [10] 14.6 µM and 21.8 µM
inactive: [3] | [6] | [7] | [8] | [12] | [14]
